Where “and” joins values, the source holds several entries; their conditions need not be identical. Identical values can stand only once. In all, about 5,500 compounds went through this assay and about 2,000 (36%) were called active. Not shown: some 18% with an inconclusive outcome. Rule as the data show it: active = normalized growth mostly below about 0.91 (no sharp cut-off); inconclusive = no clear call, values can overlap the other calls; inactive = mostly above about 0.92. Some of the results follow. A structure can be active in one record and inactive in another.
Assay: chemical genetic growth profiling, strain panel (AID 1159580);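 also: tested at 20 µM; growth read once vehicle control cultures reached saturation at 30 °C; 1 = growth at the plate median or of vehicle wells; lower values mean less growth of the strain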
Conditions: S. cerevisiae deletion strains, growth OD

Measured: normalized growth

NCCOB(c1ccccc1)c1ccccc1
0.868 (active) and 0.944 (inactive): locus YLL041C, strain sdh2, stronger effect = lower value
0.892 (active) and 0.987 (inactive): locus YAL030W, strain snc1, stronger effect = lower value
0.891 (inactive) and 0.792 (active): locus YPL106C, strain sse1, stronger effect = lower value
0.815 (active) and 0.926 (inactive): locus YER155C, strain BEM2 (second series), stronger effect = lower value
0.836 (active) and 0.998 (inactive): locus YLL026W, stronger effect = lower value
inactive: locus YAL021C, strain ccr4, stronger effect = lower value 0.936 and 0.969 | locus YBR023C, strain chs3, stronger effect = lower value 0.925 and 0.92 | locus YBR171W, strain sec66, stronger effect = lower value 0.968 and 0.998 | locus YBR231C, strain swc5, stronger effect = lower value 1.03 and 1 | locus YCL016C, strain dcc1, stronger effect = lower value 1.01 and 0.977 | locus YDL005C, strain med2, stronger effect = lower value 1 and 1.03 | locus YDL040C, strain nat1, stronger effect = lower value 1.01 and 1.02 | locus YDR069C, strain doa4, stronger effect = lower value 1.02 and 1.01 | locus YDR137W, strain rgp1, stronger effect = lower value 0.997 and 0.987 | locus YDR159W, strain sac3, stronger effect = lower value 1.03 and 1.06 | locus YDR195W, strain ref2 1.11 and 1.07 | locus YDR297W, strain sur2, stronger effect = lower value 1.01 and 0.979 | locus YDR335W, strain msn5, stronger effect = lower value 1 and 0.991 | locus YEL003W, strain gim4, stronger effect = lower value 1.02 and 0.999 | locus YEL037C, strain rad23, stronger effect = lower value 1.01 | locus YEL061C, strain CIN8 (second series), stronger effect = lower value 1.01 | locus YER016W, strain bim1, stronger effect = lower value 1.02 | locus YER111C, strain swi4, stronger effect = lower value 1.02 and 1.01 | locus YGL167C, strain pmr1, stronger effect = lower value 1.04 and 1.05 | locus YGL173C, strain kem1, stronger effect = lower value 0.927 and 0.93 | locus YHR142W, strain chs7, stronger effect = lower value 0.882 and 0.977 | locus YJL129C, strain trk1, stronger effect = lower value 0.965 and 0.979 | locus YLL001W, strain dnm1, stronger effect = lower value 0.995 and 0.946 | locus YLR320W, strain mms22, stronger effect = lower value 0.973 and 1 | locus YLR384C, strain iki3, stronger effect = lower value 1.02 | locus YML120C, strain ndi1, stronger effect = lower value 0.961 and 0.993 | locus YMR205C, strain PFK2, stronger effect = lower value 0.937 and 0.943 | locus YNL322C, strain KRE1 (second series), stronger effect = lower value 1.04 and 1.03 | locus YOR001W, strain rrp6, stronger effect = lower value 0.947 and 1 | locus YOR080W, strain dia2, stronger effect = lower value 1.02 | locus YOR270C, strain vph1, stronger effect = lower value 0.934 and 0.992 | locus YOR290C, strain snf2, stronger effect = lower value 0.895 and 0.926 | locus YPL078C, strain atp4, stronger effect = lower value 0.967 and 0.972 | locus YPL240C, strain hsp82, stronger effect = lower value 1.02 and 0.932
0.694 (active) and 0.939 (inactive): locus YLR027C, strain aat2, stronger effect = lower value
0.879 (active) and 0.913 (inactive): locus YCL011C, strain gbp2, stronger effect = lower value
0.887 (active) and 0.923 (inactive): locus YJL095W, strain BCK1 (second series), stronger effect = lower value
0.923 (inactive) and 0.845 (active): locus YLR262C, strain YPT6 (second series), stronger effect = lower value
active: locus YAL026C, strain drs2, stronger effect = lower value 0.153 and 0.218 | locus YBL061C, strain skt5, stronger effect = lower value 0.578 and 0.786 | locus YBR009C, strain hhf1, stronger effect = lower value 0.758 and 0.788 | locus YBR279W, strain paf1, stronger effect = lower value 0.46 and 0.808 | locus YCL061C, strain MRC1, stronger effect = lower value 0.827 and 0.759 | locus YCL069W, strain vba3, stronger effect = lower value 0.437 and 0.312 | locus YCR088W, strain abp1, stronger effect = lower value 0.604 and 0.524 | locus YDR001C, strain nth1, stronger effect = lower value 0.651 and 0.789 | locus YDR334W, strain swr1, stronger effect = lower value 0.472 and 0.793 | locus YDR392W, strain spt3, stronger effect = lower value 0.423 and 0.451 | locus YER015W, strain faa2, stronger effect = lower value 0.528 and 0.733 | locus YFR010W, strain ubp6, stronger effect = lower value 0.351 and 0.387 | locus YGL227W, strain vid30, stronger effect = lower value 0.602 and 0.427 | locus YGL240W, strain doc1, stronger effect = lower value 0.822 and 0.865 | locus YGL253W, strain hxk2, stronger effect = lower value 0.468 and 0.384 | locus YHR013C, strain ard1, stronger effect = lower value 0.432 and 0.49 | locus YHR027C, strain rpn1, stronger effect = lower value 0.799 and 0.766 | locus YHR030C, strain SLT2, stronger effect = lower value 0.106 | locus YHR079C, strain IRE1, stronger effect = lower value 0.11 | locus YJL092W, strain hpr5, stronger effect = lower value 0.334 and 0.399 | locus YJL095W, strain BCK1, stronger effect = lower value 0.106 | locus YJL115W, strain asf1, stronger effect = lower value 0.85 and 0.877 | locus YJL154C, strain vps35, stronger effect = lower value 0.454 and 0.657 | locus YJL164C, strain tpk1, stronger effect = lower value 0.824 and 0.786 | locus YJL166W, strain qcr8, stronger effect = lower value 0.841 and 0.839 | locus YJL187C, strain SWE1, stronger effect = lower value 0.798 | locus YJR066W, strain TOR1, stronger effect = lower value 0.00283 | locus YKL160W, strain elf1, stronger effect = lower value 0.717 and 0.751 | locus YKR026C, strain gcn3, stronger effect = lower value 0.381 and 0.353 | locus YKR091W, strain srl3, stronger effect = lower value 0.357 and 0.316 | locus YLR113W, strain HOG1, stronger effect = lower value 0.141 | locus YLR221C, strain rsa3, stronger effect = lower value 0.372 and 0.709 | locus YLR258W, strain gsy2, stronger effect = lower value 0.578 and 0.778 | locus YLR342W, strain FKS1, stronger effect = lower value 0.841 and 0.823 | locus YLR357W, strain rsc2, stronger effect = lower value 0.629 | locus YLR370C, strain arc18, stronger effect = lower value 0.44 and 0.485 | locus YMR058W, strain fet3, stronger effect = lower value 0.167 and 0.157 | locus YMR125W, strain sto1, stronger effect = lower value 0.759 and 0.824 | locus YMR129W, stronger effect = lower value 0.507 and 0.306 | locus YMR231W, strain pep5, stronger effect = lower value 0.247 and 0.309 | locus YNL071W, strain lat1, stronger effect = lower value 0.248 and 0.315 | locus YNL183C, strain NPR1, stronger effect = lower value 0.000102 | locus YNL209W, strain ssb2, stronger effect = lower value 0.699 and 0.694 | locus YNL248C, strain rpa49, stronger effect = lower value 0.693 and 0.758 | locus YNR049C, strain mso1, stronger effect = lower value 0.585 and 0.756 | locus YOR070C, strain gyp1, stronger effect = lower value 0.657 and 0.767 | locus YOR083W, strain WHI5, stronger effect = lower value 0.202 and 0.184 | locus YOR106W, strain vam3, stronger effect = lower value 0.688 and 0.741 | locus YOR231W, strain MKK1, stronger effect = lower value 0.0985 | locus YOR265W, strain rbl2, stronger effect = lower value 0.79 and 0.861 | locus YPL051W, strain arl3, stronger effect = lower value 0.622 and 0.599 | locus YPL256C, strain CLN2, stronger effect = lower value 0.118
